# Assay results reported in the supplement of paper PMC8975748.
# Counter-ions that a name gives are not always drawn. ± gives the standard deviation of the averaged measurements.
# Assays:
# [1] = tested on: Saccharomyces cerevisiae BY4741 SeMeCo community; experiment: mean cell size (pixel area) (pixels); higher = larger cells; settings: 10 µM; 24 h; SM minimal medium
# In short: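 A fluorescent Saccharomyces cerevisiae BY4741 community carrying four plasmids was used, with each plasmid complementing one auxotrophy and bearing a fluorescent marker. An overnight preculture at OD600 = 1.0 was diluted to OD600 = 0.3, and 70 µl went into 384-well plates acoustically predosed with drug (final 10 µM) in SM medium for 24 h. After paraformaldehyde fixation, cells were imaged by automated confocal microscopy and analysed in Harmony, giving the mean cell pixel area per well. Each value is the average of 3 replicates. Same SeMeCo high-content imaging drug screen: Selleck FDA-approved drugs at 10 µM, 24 h in SM medium, 384-well plates, 3 replicates.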
# [2] = tested on: Saccharomyces cerevisiae BY4741 SeMeCo community; experiment: z-score of prototroph abundance vs DMSO median; higher = larger share of this subpopulation than in DMSO controls; settings: 10 µM; 24 h; SM minimal medium; subpopulation (auxotrophy): Prototroph
# In short: (§1)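 Automated confocal microscopy of paraformaldehyde-fixed cells was used to follow a Saccharomyces cerevisiae BY4741 community carrying four plasmids, each restoring one auxotrophy and encoding a distinct fluorescent protein. The community was pre-grown overnight to OD600 1.0, diluted to 0.3, and added at 70 µl to 384-well plates acoustically predosed with library drugs (10 µM final) for 24 h of growth in minimal SM medium. Single-auxotroph fluorescent strains set thresholds and autofluorescence correction, and each subpopulation's abundance was scored as a z-score against the vehicle-well median.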
# [3] = tested on: Saccharomyces cerevisiae BY4741 SeMeCo community; experiment: z-score of subpopulation abundance vs DMSO median, subpopulation auxotrophic for M; higher = larger share of this subpopulation than in DMSO controls; settings: 10 µM; 24 h; SM minimal medium; subpopulation (auxotrophy): M
# In short: as §1
# [4] = tested on: Saccharomyces cerevisiae BY4741 SeMeCo community; experiment: z-score of subpopulation abundance vs DMSO median, subpopulation auxotrophic for L; higher = larger share of this subpopulation than in DMSO controls; settings: 10 µM; 24 h; SM minimal medium; subpopulation (auxotrophy): L
# In short: as §1
# [5] = tested on: Saccharomyces cerevisiae BY4741 SeMeCo community; experiment: z-score of subpopulation abundance vs DMSO median, subpopulation auxotrophic for H; higher = larger share of this subpopulation than in DMSO controls; settings: 10 µM; 24 h; SM minimal medium; subpopulation (auxotrophy): H
# In short: as §1
# [6] = tested on: Saccharomyces cerevisiae BY4741 SeMeCo community; experiment: z-score of subpopulation abundance vs DMSO median, subpopulation auxotrophic for LU; higher = larger share of this subpopulation than in DMSO controls; settings: 10 µM; 24 h; SM minimal medium; subpopulation (auxotrophy): LU
# In short: as §1
# [7] = tested on: Saccharomyces cerevisiae BY4741 SeMeCo community; experiment: z-score of subpopulation abundance vs DMSO median, subpopulation auxotrophic for HM; higher = larger share of this subpopulation than in DMSO controls; settings: 10 µM; 24 h; SM minimal medium; subpopulation (auxotrophy): HM
# In short: as §1
# [8] = tested on: Saccharomyces cerevisiae BY4741 SeMeCo community; experiment: z-score of subpopulation abundance vs DMSO median, subpopulation auxotrophic for HU; higher = larger share of this subpopulation than in DMSO controls; settings: 10 µM; 24 h; SM minimal medium; subpopulation (auxotrophy): HU
# In short: as §1
# [9] = tested on: Saccharomyces cerevisiae BY4741 SeMeCo community; experiment: z-score of subpopulation abundance vs DMSO median, subpopulation auxotrophic for UM; higher = larger share of this subpopulation than in DMSO controls; settings: 10 µM; 24 h; SM minimal medium; subpopulation (auxotrophy): UM
# In short: as §1
# [10] = tested on: Saccharomyces cerevisiae BY4741 SeMeCo community; experiment: z-score of subpopulation abundance vs DMSO median, subpopulation auxotrophic for HL; higher = larger share of this subpopulation than in DMSO controls; settings: 10 µM; 24 h; SM minimal medium; subpopulation (auxotrophy): HL
# In short: as §1
# [11] = tested on: Saccharomyces cerevisiae BY4741 SeMeCo community; experiment: z-score of subpopulation abundance vs DMSO median, subpopulation auxotrophic for HLU; higher = larger share of this subpopulation than in DMSO controls; settings: 10 µM; 24 h; SM minimal medium; subpopulation (auxotrophy): HLU
# In short: as §1
# [12] = tested on: Saccharomyces cerevisiae BY4741 SeMeCo community; experiment: z-score of subpopulation abundance vs DMSO median, subpopulation auxotrophic for HLM; higher = larger share of this subpopulation than in DMSO controls; settings: 10 µM; 24 h; SM minimal medium; subpopulation (auxotrophy): HLM
# In short: as §1
# [13] = tested on: Saccharomyces cerevisiae BY4741 SeMeCo community; experiment: z-score of subpopulation abundance vs DMSO median, subpopulation auxotrophic for HUM; higher = larger share of this subpopulation than in DMSO controls; settings: 10 µM; 24 h; SM minimal medium; subpopulation (auxotrophy): HUM
# In short: as §1
# [14] = tested on: Saccharomyces cerevisiae BY4741 SeMeCo community; experiment: z-score of subpopulation abundance vs DMSO median, subpopulation auxotrophic for LUM; higher = larger share of this subpopulation than in DMSO controls; settings: 10 µM; 24 h; SM minimal medium; subpopulation (auxotrophy): LUM
# In short: as §1
# [15] = tested on: Saccharomyces cerevisiae BY4741 SeMeCo community; experiment: z-score of subpopulation abundance vs DMSO median, subpopulation auxotrophic for HLUM; higher = larger share of this subpopulation than in DMSO controls; settings: 10 µM; 24 h; SM minimal medium; subpopulation (auxotrophy): HLUM
# In short: as §1
# [16] = tested on: Saccharomyces cerevisiae BY4741 SeMeCo community; experiment: z-score of subpopulation abundance vs DMSO median, subpopulation auxotrophic for U; higher = larger share of this subpopulation than in DMSO controls; settings: 10 µM; 24 h; SM minimal medium; subpopulation (auxotrophy): U
# In short: as §1
# [17] = tested on: Saccharomyces cerevisiae BY4741 SeMeCo community; experiment: z-score of subpopulation abundance vs DMSO median, subpopulation auxotrophic for LM; higher = larger share of this subpopulation than in DMSO controls; settings: 10 µM; 24 h; SM minimal medium; subpopulation (auxotrophy): LM
# In short: as §1
Structure (SMILES),mean cell size [1],z-score of prototroph abundance [2],z-score of subpopulation abundance [3],z-score of subpopulation abundance [4],z-score of subpopulation abundance [5],z-score of subpopulation abundance [6],z-score of subpopulation abundance [7],z-score of subpopulation abundance [8],z-score of subpopulation abundance [9],z-score of subpopulation abundance [10],z-score of subpopulation abundance [11],z-score of subpopulation abundance [12],z-score of subpopulation abundance [13],z-score of subpopulation abundance [14],z-score of subpopulation abundance [15],z-score of subpopulation abundance [16],z-score of subpopulation abundance [17]
CCCOc1ccc(C(=O)OCCN(CC)CC)cc1N [Proparacaine HCl],12.56 ± 0.068,0.46,-0.55,0.26,-0.4,0.25,-0.65,-0.31,-0.06,-0.68,-0.61,-0.35,-0.66,-0.49,-0.51,,
CC[C@H]1OC(=O)[C@H](C)[C@@H](O[C@H]2C[C@@](C)(OC)[C@@H](O)[C@H](C)O2)[C@H](C)[C@@H](O[C@@H]2O[C@H](C)C[C@H](N(C)C)[C@H]2O)[C@](C)(O)C[C@@H](C)[C@@H]2N[C@@H](COCCOC)O[C@H]([C@H]2C)[C@]1(C)O [Dirithromycin],12.3 ± 0.27,0.11,0.26,0.38,,0.32,,-0.26,,-0.09,-0.71,-0.77,-0.1,0.3,-0.46,0.26,
C=CC[C@@H]1/C=C(\C)C[C@H](C)C[C@H](OC)[C@H]2O[C@@](O)(C(=O)C(=O)N3CCCC[C@H]3C(=O)O[C@H](/C(C)=C/[C@@H]3CC[C@@H](O)[C@H](OC)C3)[C@H](C)[C@@H](O)CC1=O)[C@H](C)C[C@@H]2OC [Tacrolimus (FK506)],,-1.63,2.07,0.71,1.87,-1.01,1.61,1.08,1.02,1.89,1.27,1.8,1.84,1.93,2.77,-0.41,0.93
COc1cccc2c1C(=O)c1c(O)c3c(c(O)c1C2=O)C[C@@](O)(C(C)=O)C[C@@H]3O[C@H]1C[C@H](N)[C@H](O)[C@H](C)O1 [Daunorubicin HCl],,-0.6,-4.78,-1.28,0.44,3.27,-3.07,4.21,0.35,0.73,4.11,-0.29,1.29,1.18,5.15,4.14,-1.4
Nc1ccc(S(=O)(=O)Nc2ccccn2)cc1 [Sulfapyridine],12.2 ± 0.13,,0.24,-0.23,-0.9,-0.25,,-0.55,-0.75,-0.68,-0.45,-0.9,-0.97,-0.73,-0.89,-0.03,
CNCCC(Oc1ccc(C(F)(F)F)cc1)c1ccccc1 (centres undefined) [Fluoxetine HCl],12.4 ± 0.14,0.06,0.18,-0.14,-0.47,0.51,-0.49,,0.29,-0.68,0.27,-0.31,-0.15,0.21,0.65,0,
CC(C)[C@H](N)C(=O)OCCOCn1cnc2c(=O)nc(N)[nH]c21 [Valaciclovir HCl],12.3 ± 0.16,0.5,-0.55,-0.06,-0.62,-0.13,-0.81,0.53,0.08,-0.27,-0.75,-0.27,0.37,,-0.14,0.12,
